Measurements taken from ChEMBL document CHEMBL1961873, “Compounds: GSK PKIS; Assays: Nanosyn kinase panel” (2012).

Experiments:
[1] = target: Sphingosine kinase 1 (Homo sapiens) (UniProt Q9NYA1); conditions: at 1 µM;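 further: mean SPHK1 inhibition value reported from the GSK PKIS kinase panel screen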
[2] = target: T1, Sphingosine kinase 2 (Homo sapiens) (UniProt Q9NRA0); conditions: at 0.1 µM
T1 sequence (whole entry): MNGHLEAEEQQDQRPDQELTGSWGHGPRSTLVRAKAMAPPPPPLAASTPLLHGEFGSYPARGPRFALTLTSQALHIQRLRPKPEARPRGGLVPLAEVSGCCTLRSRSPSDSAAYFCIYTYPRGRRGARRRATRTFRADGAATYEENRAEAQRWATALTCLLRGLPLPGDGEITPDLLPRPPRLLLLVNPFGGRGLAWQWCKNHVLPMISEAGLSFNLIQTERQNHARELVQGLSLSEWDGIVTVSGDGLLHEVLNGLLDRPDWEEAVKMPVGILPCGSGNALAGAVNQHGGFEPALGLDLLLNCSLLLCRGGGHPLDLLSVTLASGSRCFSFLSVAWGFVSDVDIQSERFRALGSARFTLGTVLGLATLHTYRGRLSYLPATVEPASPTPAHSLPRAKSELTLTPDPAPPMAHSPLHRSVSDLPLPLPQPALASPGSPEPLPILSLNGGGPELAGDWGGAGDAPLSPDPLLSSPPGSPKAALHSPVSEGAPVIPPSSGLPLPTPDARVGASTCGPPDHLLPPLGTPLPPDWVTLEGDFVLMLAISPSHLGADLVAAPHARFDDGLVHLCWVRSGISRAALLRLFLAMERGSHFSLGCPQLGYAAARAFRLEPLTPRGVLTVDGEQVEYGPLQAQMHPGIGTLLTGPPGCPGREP

[3] = target: T1, Sphingosine kinase 2 (Homo sapiens); conditions: at 1 µM
[4] = target: Casein kinase II subunit alpha (Homo sapiens) (UniProt P68400); conditions: at 0.1 µM
Sequence of Casein kinase II subunit alpha (Homo sapiens) (P68400 whole entry, looked up): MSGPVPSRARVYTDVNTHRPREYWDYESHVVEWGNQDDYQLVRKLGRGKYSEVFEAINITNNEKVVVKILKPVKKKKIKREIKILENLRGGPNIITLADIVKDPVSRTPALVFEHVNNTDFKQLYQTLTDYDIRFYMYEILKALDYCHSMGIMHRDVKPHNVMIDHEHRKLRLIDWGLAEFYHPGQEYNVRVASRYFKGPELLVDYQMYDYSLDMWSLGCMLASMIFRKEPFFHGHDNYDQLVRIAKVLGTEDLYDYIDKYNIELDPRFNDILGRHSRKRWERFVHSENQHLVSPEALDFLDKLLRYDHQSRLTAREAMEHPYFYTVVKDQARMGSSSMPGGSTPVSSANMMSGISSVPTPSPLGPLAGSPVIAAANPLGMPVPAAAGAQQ

[5] = target: Casein kinase II subunit alpha (Homo sapiens) (UniProt P68400); conditions: at 1 µM
[6] = target: T2, Inhibitor of nuclear factor kappa-B kinase subunit alpha (Homo sapiens) (UniProt O15111); conditions: at 0.1 µM
T2 sequence (whole entry): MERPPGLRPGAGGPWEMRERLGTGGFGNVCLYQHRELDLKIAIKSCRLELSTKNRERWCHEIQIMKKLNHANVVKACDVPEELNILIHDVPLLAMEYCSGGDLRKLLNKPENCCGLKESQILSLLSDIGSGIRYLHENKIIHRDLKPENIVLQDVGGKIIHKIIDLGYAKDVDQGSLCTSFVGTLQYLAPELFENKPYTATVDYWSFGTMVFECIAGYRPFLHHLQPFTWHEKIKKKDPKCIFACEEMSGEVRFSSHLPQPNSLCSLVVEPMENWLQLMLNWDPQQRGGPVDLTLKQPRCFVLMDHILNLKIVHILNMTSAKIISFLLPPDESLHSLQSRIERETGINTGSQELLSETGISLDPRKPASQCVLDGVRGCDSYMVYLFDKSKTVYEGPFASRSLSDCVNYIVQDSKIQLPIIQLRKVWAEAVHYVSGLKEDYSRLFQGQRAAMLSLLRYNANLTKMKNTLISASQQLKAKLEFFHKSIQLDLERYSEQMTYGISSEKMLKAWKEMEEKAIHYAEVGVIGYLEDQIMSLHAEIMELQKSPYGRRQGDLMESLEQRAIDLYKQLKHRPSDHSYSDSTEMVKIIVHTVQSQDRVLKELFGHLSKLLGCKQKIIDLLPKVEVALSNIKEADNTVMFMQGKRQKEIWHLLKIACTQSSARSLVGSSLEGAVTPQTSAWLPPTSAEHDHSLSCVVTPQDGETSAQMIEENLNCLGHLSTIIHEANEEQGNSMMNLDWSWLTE

[7] = target: T2, Inhibitor of nuclear factor kappa-B kinase subunit alpha (Homo sapiens); conditions: at 1 µM
[8] = target: T3, Inhibitor of nuclear factor kappa-B kinase subunit beta (Homo sapiens) (UniProt O14920); conditions: at 0.1 µM
T3 sequence (whole entry): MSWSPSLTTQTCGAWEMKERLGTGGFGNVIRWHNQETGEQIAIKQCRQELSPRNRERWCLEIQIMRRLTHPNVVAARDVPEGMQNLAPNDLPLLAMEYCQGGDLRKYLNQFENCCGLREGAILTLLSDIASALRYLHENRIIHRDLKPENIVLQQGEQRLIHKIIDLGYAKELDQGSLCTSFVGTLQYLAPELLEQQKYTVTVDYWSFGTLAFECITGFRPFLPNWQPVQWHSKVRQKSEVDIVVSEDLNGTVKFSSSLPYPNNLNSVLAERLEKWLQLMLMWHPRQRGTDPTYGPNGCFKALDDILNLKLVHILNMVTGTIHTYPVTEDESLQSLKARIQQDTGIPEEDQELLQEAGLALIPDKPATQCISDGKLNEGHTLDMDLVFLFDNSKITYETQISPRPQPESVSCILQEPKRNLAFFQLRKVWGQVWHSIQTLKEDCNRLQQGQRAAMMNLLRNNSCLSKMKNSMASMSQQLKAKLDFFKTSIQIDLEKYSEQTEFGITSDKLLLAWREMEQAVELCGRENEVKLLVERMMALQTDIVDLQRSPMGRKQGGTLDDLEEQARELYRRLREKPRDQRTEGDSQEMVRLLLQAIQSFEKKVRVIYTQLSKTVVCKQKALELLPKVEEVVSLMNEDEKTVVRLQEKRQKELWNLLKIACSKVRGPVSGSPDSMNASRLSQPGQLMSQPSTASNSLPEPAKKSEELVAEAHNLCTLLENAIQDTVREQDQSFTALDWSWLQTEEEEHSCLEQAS

[9] = target: T3, Inhibitor of nuclear factor kappa-B kinase subunit beta (Homo sapiens); conditions: at 1 µM
[10] = target: T4, Inhibitor of nuclear factor kappa-B kinase subunit epsilon (Homo sapiens) (UniProt Q14164); conditions: at 0.1 µM
T4 sequence (whole entry): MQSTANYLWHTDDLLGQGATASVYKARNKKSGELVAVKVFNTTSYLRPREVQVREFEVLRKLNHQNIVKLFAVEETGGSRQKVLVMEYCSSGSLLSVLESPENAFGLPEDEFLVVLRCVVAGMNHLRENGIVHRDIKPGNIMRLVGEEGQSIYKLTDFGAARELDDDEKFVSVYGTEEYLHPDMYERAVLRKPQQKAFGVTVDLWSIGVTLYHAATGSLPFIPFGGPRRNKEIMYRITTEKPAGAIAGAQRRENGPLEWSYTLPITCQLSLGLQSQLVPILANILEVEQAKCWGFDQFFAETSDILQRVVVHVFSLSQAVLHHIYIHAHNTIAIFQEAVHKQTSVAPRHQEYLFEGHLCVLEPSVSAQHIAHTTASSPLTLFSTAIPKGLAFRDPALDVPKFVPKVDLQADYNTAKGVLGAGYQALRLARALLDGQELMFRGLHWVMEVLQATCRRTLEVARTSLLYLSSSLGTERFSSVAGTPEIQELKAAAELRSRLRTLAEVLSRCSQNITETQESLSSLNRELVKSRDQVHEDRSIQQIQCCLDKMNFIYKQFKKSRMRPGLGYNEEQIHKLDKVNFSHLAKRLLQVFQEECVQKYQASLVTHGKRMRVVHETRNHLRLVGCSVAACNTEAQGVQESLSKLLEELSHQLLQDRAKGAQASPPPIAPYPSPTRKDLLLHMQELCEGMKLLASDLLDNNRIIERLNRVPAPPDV

[11] = target: T4, Inhibitor of nuclear factor kappa-B kinase subunit epsilon (Homo sapiens); conditions: at 1 µM
[12] = target: T5, Serine/threonine-protein kinase Nek1 (Homo sapiens) (UniProt Q96PY6); conditions: at 0.1 µM
T5 sequence (whole entry): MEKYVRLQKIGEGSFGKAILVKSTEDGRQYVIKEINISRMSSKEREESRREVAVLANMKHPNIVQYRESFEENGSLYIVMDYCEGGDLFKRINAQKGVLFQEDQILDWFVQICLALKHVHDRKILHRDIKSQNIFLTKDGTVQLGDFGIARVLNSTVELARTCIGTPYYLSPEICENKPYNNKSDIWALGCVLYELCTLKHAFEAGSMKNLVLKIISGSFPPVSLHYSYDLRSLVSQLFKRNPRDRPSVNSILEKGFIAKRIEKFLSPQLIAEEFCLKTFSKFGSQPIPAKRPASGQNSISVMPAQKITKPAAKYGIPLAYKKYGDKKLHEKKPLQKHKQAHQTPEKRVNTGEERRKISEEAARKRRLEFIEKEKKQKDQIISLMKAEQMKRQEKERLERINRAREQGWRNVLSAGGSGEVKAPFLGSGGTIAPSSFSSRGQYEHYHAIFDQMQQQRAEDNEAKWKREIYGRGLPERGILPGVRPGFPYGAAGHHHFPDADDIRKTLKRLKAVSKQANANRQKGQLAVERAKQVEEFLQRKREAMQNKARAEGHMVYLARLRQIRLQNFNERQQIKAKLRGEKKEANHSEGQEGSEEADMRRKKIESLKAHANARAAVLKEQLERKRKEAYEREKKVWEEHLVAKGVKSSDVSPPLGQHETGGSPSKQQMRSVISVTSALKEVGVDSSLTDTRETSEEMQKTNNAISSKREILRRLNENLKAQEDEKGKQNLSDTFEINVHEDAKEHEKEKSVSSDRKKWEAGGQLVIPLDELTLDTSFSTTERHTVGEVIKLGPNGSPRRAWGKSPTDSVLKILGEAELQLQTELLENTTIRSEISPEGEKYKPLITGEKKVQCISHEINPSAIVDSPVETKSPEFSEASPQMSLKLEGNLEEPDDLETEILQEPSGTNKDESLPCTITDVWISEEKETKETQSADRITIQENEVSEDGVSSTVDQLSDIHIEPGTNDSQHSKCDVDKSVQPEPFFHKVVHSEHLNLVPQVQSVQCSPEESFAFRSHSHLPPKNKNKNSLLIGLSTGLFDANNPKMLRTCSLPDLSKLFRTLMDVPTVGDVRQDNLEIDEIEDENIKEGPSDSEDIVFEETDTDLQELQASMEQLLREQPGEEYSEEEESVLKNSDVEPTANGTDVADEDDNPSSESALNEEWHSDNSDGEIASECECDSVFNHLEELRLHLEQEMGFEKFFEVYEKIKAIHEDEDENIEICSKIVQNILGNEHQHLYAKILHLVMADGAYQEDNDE

[13] = target: T5, Serine/threonine-protein kinase Nek1 (Homo sapiens); conditions: at 1 µM
[14] = target: T6, Serine/threonine-protein kinase Nek2 (Homo sapiens) (UniProt P51955); conditions: at 0.1 µM
T6 sequence (whole entry): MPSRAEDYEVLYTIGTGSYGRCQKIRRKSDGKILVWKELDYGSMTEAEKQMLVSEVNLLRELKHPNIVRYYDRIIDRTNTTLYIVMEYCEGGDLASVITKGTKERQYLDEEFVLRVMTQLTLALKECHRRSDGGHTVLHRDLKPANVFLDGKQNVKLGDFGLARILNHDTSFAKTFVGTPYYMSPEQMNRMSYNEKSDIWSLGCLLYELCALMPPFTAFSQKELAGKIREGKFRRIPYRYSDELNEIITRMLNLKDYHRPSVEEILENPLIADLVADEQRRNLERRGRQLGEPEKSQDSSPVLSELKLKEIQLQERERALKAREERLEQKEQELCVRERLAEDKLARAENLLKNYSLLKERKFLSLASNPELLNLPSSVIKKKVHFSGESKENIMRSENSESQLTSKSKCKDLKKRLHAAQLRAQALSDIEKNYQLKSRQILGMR

[15] = target: T6, Serine/threonine-protein kinase Nek2 (Homo sapiens); conditions: at 1 µM
[16] = target: Serine/threonine-protein kinase Nek6 (Homo sapiens) (UniProt Q9HC98); conditions: at 0.1 µM
Sequence of Serine/threonine-protein kinase Nek6 (Homo sapiens) (Q9HC98 whole entry): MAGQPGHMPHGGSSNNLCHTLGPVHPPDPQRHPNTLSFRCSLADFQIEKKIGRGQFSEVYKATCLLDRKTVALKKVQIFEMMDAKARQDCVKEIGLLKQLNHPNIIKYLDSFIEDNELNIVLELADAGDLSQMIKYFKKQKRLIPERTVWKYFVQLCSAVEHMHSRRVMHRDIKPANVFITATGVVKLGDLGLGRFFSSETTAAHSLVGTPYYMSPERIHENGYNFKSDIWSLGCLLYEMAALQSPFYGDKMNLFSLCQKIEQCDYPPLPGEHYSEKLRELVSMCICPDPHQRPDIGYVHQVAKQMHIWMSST

[17] = target: Serine/threonine-protein kinase Nek6 (Homo sapiens) (UniProt Q9HC98); conditions: at 1 µM
[18] = target: Serine/threonine-protein kinase Nek7 (Homo sapiens) (UniProt Q8TDX7); conditions: at 0.1 µM
Sequence of Serine/threonine-protein kinase Nek7 (Homo sapiens) (Q8TDX7 whole entry, looked up): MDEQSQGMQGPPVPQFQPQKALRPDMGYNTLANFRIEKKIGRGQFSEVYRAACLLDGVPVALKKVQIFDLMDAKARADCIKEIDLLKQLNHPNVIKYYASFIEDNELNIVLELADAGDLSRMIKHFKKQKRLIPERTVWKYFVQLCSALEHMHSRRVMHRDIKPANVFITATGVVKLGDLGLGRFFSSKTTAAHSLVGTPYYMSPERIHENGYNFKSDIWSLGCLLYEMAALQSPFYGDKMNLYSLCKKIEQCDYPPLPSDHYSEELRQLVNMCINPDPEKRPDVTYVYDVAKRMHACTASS

[19] = target: Serine/threonine-protein kinase Nek7 (Homo sapiens) (UniProt Q8TDX7); conditions: at 1 µM
[20] = target: T7, Serine/threonine-protein kinase Nek9 (Homo sapiens) (UniProt Q8TD19); conditions: at 0.1 µM;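 further: reported value is the mean percent inhibition of NEK9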
T7 sequence (whole entry): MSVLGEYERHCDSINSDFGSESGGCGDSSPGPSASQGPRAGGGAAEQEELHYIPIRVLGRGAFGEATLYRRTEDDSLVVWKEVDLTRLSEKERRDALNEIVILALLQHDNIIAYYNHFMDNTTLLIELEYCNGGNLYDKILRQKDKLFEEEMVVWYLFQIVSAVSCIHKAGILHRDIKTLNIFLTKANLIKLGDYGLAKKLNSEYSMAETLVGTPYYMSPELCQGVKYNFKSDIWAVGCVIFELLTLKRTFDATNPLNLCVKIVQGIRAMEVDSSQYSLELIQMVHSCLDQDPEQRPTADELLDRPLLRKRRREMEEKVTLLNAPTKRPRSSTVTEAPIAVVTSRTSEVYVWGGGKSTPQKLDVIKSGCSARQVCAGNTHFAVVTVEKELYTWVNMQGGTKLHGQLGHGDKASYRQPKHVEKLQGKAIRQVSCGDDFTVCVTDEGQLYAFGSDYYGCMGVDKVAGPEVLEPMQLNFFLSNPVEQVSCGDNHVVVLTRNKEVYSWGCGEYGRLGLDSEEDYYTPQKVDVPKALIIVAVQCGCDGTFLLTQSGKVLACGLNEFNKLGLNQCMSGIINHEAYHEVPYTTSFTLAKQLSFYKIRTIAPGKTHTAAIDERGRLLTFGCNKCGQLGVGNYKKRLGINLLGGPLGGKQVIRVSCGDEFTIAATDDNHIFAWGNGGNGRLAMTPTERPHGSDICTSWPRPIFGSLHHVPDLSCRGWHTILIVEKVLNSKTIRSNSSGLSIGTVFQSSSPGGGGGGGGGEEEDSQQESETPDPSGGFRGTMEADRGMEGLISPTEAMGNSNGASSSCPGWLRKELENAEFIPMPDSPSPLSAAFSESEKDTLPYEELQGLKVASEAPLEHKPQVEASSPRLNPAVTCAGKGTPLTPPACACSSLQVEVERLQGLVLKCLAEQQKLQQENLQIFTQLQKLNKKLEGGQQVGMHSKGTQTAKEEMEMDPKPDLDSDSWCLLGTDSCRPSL

Sequence of Sphingosine kinase 1 (Homo sapiens) (Q9NYA1 whole entry): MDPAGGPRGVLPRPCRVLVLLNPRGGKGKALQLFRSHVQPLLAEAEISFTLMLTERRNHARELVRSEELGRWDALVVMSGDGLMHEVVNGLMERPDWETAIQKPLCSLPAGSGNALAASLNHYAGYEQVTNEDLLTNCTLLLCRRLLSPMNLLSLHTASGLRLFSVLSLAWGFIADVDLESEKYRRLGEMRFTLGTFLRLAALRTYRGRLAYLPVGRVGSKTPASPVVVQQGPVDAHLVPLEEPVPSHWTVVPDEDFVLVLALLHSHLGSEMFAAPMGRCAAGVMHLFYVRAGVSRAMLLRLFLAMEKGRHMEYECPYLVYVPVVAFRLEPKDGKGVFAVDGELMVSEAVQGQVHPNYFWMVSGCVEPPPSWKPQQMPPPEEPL

## O=C1Nc2ccccc2/C1=C/Nc1ccc2[nH]c(=O)[nH]c2c1
[1]
  inhibition: -0.67%
[2]
  inhibition: -0.03%
[3]
  inhibition: -2.68%
[4]
  inhibition: 3.81%
[5]
  inhibition: 13.9%
[6]
  inhibition: 12.9%
[7]
  inhibition: 10.2%
[8]
  inhibition: 7.85%
[9]
  inhibition: 11.6%
[10]
  inhibition: 8.71%
[11]
  inhibition: 23.3%
[12]
  inhibition: 2.99%
[13]
  inhibition: 2.85%
[14]
  inhibition: 5.3%
[15]
  inhibition: 5.56%
[16]
  inhibition: 2.8%
[17]
  inhibition: 4.32%
[18]
  inhibition: 6.08%
[19]
  inhibition: 4.96%
[20]
  inhibition: 9.7%
